# Experimental data from PubChem BioAssay (Tox21).
# “And” between values parts separate entries of the source, which are not always exact repeats. Equal values may be shown once. Records with an inconclusive call do not appear. A call without a number means that no potency is given here. The source made the active and inactive calls. Unless noted, calls come from the whole dose curve; as a rule, active = well fitted curve in the direction sought with a large enough effect in the repeat runs; inconclusive = weak or mixed curves; inactive = no such curve, though single readings can be large; an effect the other way counts as inactive or inconclusive.
# Experiments:
# [1] = A CellTox Green Cytotoxicity Assay to monitor cytotoxicity in HEK293 cells - 32 hour (AID 1224881); note: nearly all actives have a fitted effect of over 40% in size; note: potency is the fitted concentration of half-maximal effect
# How it was run: (§1)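 Homogeneous no-lysis format: HEK293 cell suspension mixed with CellTox Green reagent, seeded, incubated 5 h at 37 C/5% CO2, then dosed by pintool with compound in DMSO.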
# [2] = A CellTox Green Cytotoxicity Assay to monitor cytotoxicity in HepG2 cells - 0 hour (AID 1224882); note: nearly all actives have a fitted effect of over 35% in size; note: potency is the fitted concentration of half-maximal effect
# How it was run: (§2)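 Fluorescent DNA-binding dye, 600 HepG2 cells/well, 5 h preincubation then compound in DMSO; same plates read at 0–40 h, 37 C.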
# [3] = A CellTox Green Cytotoxicity Assay to monitor cytotoxicity in HepG2 cells - 32 hour (AID 1224883); note: nearly all actives have a fitted effect of over 50% in size; note: potency is the fitted concentration of half-maximal effect
# How it was run: as §2
# [4] = qHTS RealTime-Glo MT Cell Viability Assay in HepG2 cells - 16 hour (AID 1224885); note: nearly all actives have a fitted effect of over 50% in size; note: potency is the fitted concentration of half-maximal effect
# How it was run: (§3)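 qHTS, HepG2, 600 cells/well, RealTime-Glo (NanoLuc + prosubstrate) added with cells; 5 h preincubation; DMSO compound addition; 37 C; luminescence at 0/8/16/24/32/40 h.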
# [5] = qHTS RealTime-Glo MT Cell Viability Assay in HepG2 cells - 0 hour (AID 1224889); note: nearly all actives have a fitted effect of over 50% in size
# How it was run: as §3
# [6] = qHTS assay to identify small molecule antagonists of the estrogen receptor alpha (ER-alpha) signaling pathway using the BG1 cell line in the presence of 0.1 nM 17-beta-estradiol - cell viability counter screen (AID 1259241); note: nearly all actives have a fitted effect of over 40% in size; note: potency is the fitted concentration of half-maximal effect
# How it was run: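 CellTiter-Fluor read (30 min, 37C) on ER-alpha/ERE-luc VM7Luc4E2 cells; 22 hr compound treatment; agonist 0.1 nM E2 final; same-well multiplex.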
# [7] = qHTS assay to identify small molecule antagonists of the androgen receptor (AR) signaling pathway using the MDA cell line in the presence of 0.5 nM R1881 - cell viability counter screen (AID 1259242); note: nearly all actives have a fitted effect of over 45% in size; note: potency is the fitted concentration of half-maximal effect
# How it was run: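 Human breast carcinoma MDA-kb2 cells, cultured without CO2, receive compounds alongside 0.5 nM (final) R1881 agonist. After 16 hr at 37C, viability is taken as live-cell protease signal.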
# [8] = qHTS assay to identify small molecule HDAC inhibitors - cell viability counter screen (AID 1259365); note: series mostly up to about 92 µM; nearly all actives have a fitted effect of over 50% in size
# How it was run: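 To flag cytotoxic hits, 1,500 wild-type HCT-116 cells per well, plated the day before, receive test compounds for 2hr at 37 C before CellTiter-Glo reagent and a luminescence read.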
# [9] = qHTS assay to identify small molecule agonists of the sonic hedgehog signaling (Shh) pathway - cell viability counter screen (AID 1259366); note: nearly all actives have a fitted effect of over 50% in size; note: potency is the fitted concentration of half-maximal effect
# How it was run: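 Fluorescence from CellTiter-Fluor reports live cells in this counter screen. NIH/3T3-derived Gli1-Luc reporter cells receive test compounds for 24hr at 37C; reagent goes in at 23hr.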
# [10] = qHTS assay to identify small molecule antagonists of the sonic hedgehog signaling (Shh) pathway - cell viability counter screen (AID 1259367); note: nearly all actives have a fitted effect of over 55% in size; note: potency is the fitted concentration of half-maximal effect
# How it was run: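 CellTiter-Fluor signal in conditioned medium-stimulated 3T3 Gli1-Luc cells, 23 hr compound exposure, 37C.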
# [11] = qHTS assay to identify small molecule agonists of the sonic hedgehog signaling (Shh) pathway (AID 1259368; calls by dose curve;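 note: NIH/3T3-derived 3T3Gli1-Luc cells carrying a stable Gli1-driven firefly luciferase reporter; series mostly up to about 92 µM; nearly all actives have a fitted effect of over 15% in size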)
# How it was run: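 Stable NIH/3T3 Gli1-Luc reporter clone; 24 hr cpd exposure after a 4 hr settling period; luminescence endpoint.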
# [12] = A CellTox Green Cytotoxicity Assay to monitor cytotoxicity in HEK293 cells - 8 hour (AID 1224884); note: nearly all actives have a fitted effect of over 35% in size
# How it was run: as §1
# [13] = qHTS RealTime-Glo MT Cell Viability Assay in HEK293 cells - 24 hour (AID 1224886); note: nearly all actives have a fitted effect of over 50% in size; note: potency is the fitted concentration of half-maximal effect
# How it was run: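 Assay medium contained NanoLuc luciferase plus cell-permeant prosubstrate, added with HEK293 cells at 600 cells/well. After 5 h at 37 C/5% CO2 compounds were added; plates stayed at 37 C for 40 h with serial luminescence reads.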
# [14] = A CellTox Green Cytotoxicity Assay to monitor cytotoxicity in HEK293 cells - 16 hour (AID 1224888); note: nearly all actives have a fitted effect of over 35% in size; note: potency is the fitted concentration of half-maximal effect
# How it was run: as §1
# [15] = A CellTox Green Cytotoxicity Assay to monitor cytotoxicity in HepG2 cells - 8 hour (AID 1224890); note: nearly all actives have a fitted effect of over 45% in size; note: potency is the fitted concentration of half-maximal effect
# How it was run: as §2
# [16] = target: Androgen receptor (Homo sapiens) (UniProt P10275); assay: qHTS assay to identify small molecule antagonists of the androgen receptor (AR) signaling pathway using the MDA cell line in the presence of 0.5 nM R1881 (AID 1259243)
# Chain of Androgen receptor (Homo sapiens) (P10275 whole entry, looked up): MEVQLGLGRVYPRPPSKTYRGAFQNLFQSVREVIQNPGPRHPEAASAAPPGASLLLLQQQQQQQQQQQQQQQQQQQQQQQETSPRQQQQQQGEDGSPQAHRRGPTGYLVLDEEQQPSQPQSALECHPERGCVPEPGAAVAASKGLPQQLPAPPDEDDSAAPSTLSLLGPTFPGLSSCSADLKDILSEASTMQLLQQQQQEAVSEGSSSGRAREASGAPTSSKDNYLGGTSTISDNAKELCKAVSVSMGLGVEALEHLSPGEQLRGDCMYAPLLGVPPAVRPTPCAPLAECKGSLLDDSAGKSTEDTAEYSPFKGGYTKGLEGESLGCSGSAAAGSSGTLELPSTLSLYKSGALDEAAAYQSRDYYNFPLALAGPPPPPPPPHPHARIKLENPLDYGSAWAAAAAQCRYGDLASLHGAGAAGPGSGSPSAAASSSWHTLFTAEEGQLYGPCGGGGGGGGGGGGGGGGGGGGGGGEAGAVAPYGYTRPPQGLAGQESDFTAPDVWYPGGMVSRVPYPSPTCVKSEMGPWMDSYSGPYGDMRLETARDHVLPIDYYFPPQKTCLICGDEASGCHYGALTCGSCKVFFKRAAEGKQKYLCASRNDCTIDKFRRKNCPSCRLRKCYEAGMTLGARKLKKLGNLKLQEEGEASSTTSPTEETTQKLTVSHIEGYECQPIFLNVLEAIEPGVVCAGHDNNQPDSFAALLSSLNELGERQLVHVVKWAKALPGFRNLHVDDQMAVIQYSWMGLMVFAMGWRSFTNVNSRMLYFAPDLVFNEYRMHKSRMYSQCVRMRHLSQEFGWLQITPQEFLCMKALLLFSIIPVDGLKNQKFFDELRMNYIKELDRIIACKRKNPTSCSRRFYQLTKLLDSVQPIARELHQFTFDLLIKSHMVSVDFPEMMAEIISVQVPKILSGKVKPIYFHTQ
# How it was run: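 Cells: MDA-kb2 (MMTV-luc). Stimulus: 0.5 nM R1881. Time: 16 hr, 37C, no CO2. Detection: ONE-Glo luminescence after 30 min at RT.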
# [17] = target: Estrogen receptor (Homo sapiens) (UniProt P03372); assay: qHTS assay to identify small molecule antagonists of the estrogen receptor alpha (ER-alpha) signaling pathway using the BG1 cell line in the presence of 0.1 nM 17-beta-estradiol (AID 1259244); note: nearly all actives have a fitted effect of over 50% in size; note: potency is the fitted concentration of half-maximal effect
# Chain of Estrogen receptor (Homo sapiens) (P03372 whole entry, looked up): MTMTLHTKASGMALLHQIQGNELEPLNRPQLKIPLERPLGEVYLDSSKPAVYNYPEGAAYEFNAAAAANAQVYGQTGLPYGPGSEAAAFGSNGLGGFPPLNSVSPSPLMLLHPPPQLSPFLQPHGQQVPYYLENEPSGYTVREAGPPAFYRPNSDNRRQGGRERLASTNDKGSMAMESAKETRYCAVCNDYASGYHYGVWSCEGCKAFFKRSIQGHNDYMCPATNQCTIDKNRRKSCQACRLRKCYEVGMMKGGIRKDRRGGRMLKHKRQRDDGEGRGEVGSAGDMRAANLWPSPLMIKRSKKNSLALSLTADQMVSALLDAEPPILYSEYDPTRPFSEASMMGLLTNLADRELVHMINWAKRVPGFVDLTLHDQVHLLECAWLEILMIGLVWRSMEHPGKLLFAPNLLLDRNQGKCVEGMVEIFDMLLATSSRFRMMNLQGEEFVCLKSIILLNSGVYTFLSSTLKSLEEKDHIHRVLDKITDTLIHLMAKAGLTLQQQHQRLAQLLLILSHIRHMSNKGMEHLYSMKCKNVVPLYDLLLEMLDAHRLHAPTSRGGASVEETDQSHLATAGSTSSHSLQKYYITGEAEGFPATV
# How it was run: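 Seeding of stripped-serum-adapted VM7Luc4E2 cells, 24 h attachment, compound transfer, then 0.1 nM final 17beta-estradiol; after 22 h incubation, ONE-Glo reagent and luminescence reading.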
# [18] = qHTS assay to identify small molecule HDAC inhibitors (AID 1259364); note: potency is the fitted concentration of half-maximal effect;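 note: wild-type HCT-116 cells with endogenous class I/II HDAC activity; nearly all actives have a fitted effect of over 45% in size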
# How it was run: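 After a 2 hr compound incubation (37C, 5% CO2), HCT-116 cells seeded at 1,500/well the day before received HDAC-Glo reagent; signal read as luminescence after 30 min at room temperature.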
# [19] = qHTS RealTime-Glo MT Cell Viability Assay in HEK293 cells - 8 hour (AID 1224887); note: nearly all actives have a fitted effect of over 50% in size; note: potency is the fitted concentration of half-maximal effect
# How it was run: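 Measured as luminescence from the same continuously cultured HEK293 wells at successive time points (0, 8, 16, 24, 32, 40 h) after compound addition. Reagent present from seeding; dosing at 5 h; incubation 37 C.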
# [20] = qHTS assay to identify small molecule phospholipidosis (PLD) inducers (AID 1259344; active = well fitted curve in the direction sought with a large enough effect; an effect the other way counts as inactive or inconclusive)
# How it was run: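 Accumulated phospholipid, stained red by LipidTOX during 24 h compound treatment of HepG2 cells at 37 C, is quantified from images as pit number and intensity, normalised per cell using Hoechst-stained nuclei.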
SMILES,Potency [1],Potency [2],Potency [3],Potency [4],Potency [5],Potency [6],Potency [7],Potency [8],Potency [9],Potency [10],Potency [11],Potency [12],Potency [13],Potency [14],Potency [15],Potency [16],Potency [17],Potency [18],Potency [19],Potency [20]
CC(Cc1ccc(C(C)(C)C)cc1)CN1C[C@@H](C)O[C@@H](C)C1 (stereo partly specified),49 µM (active),inactive,49 µM (active),inactive,inactive,inactive,inactive,inactive,inactive,inactive,inactive,,,,,,,,,
N#Cc1c(-c2ccc(Cl)cc2)[nH]c(C(F)(F)F)c1Br,49 µM (active),inactive,,,,inactive,,inactive,,27.3 µM (active),inactive,inactive,1.1 µM (active),inactive,inactive,0.433 µM (active),0.611 µM (active),inactive,,
ClC1=C(Cl)C2(Cl)C3C(Cl)C=CC3C1(Cl)C2(Cl)Cl (stereo unspecified),55.2 µM (active) and 49 µM (active),inactive,54.9 µM (active),,inactive,inactive,inactive,inactive,inactive,inactive,inactive,,43.8 µM (active) and 49 µM (active),55.2 µM (active) and 49 µM (active),,,inactive,inactive,43.8 µM (active) and 43.6 µM (active),
O=C(CCCN1CCC2(CC1)C(=O)NCN2c1ccccc1)c1ccc(F)cc1,inactive,inactive,inactive,,inactive,,inactive,,inactive,inactive,inactive,,10.7 µM (active),inactive,inactive,,8.41 µM (active),inactive,16.9 µM (active),
Cc1cc(C(C)(C)c2cc(C)c(O)c(C)c2)cc(C)c1O,inactive,inactive,,,inactive,inactive,inactive,inactive,,inactive,inactive,inactive,21.2 µM (active),inactive,inactive,,,inactive,,
CCCCOCN(C(=O)CCl)c1c(CC)cccc1CC,inactive,inactive,,,inactive,inactive,inactive,inactive,,61.1 µM (active),inactive,inactive,inactive,inactive,inactive,30.6 µM (active),inactive,,inactive,
CC[C@H](C)[C@H]1O[C@]2(C=C[C@@H]1C)C[C@@H]1C[C@@H](C/C=C(\C)[C@@H](O[C@H]3C[C@H](OC)[C@@H](O[C@H]4C[C@H](OC)[C@@H](O)[C@H](C)O4)[C@H](C)O3)[C@@H](C)/C=C/C=C3\CO[C@@H]4[C@H](O)C(C)=C[C@@H](C(=O)O1)[C@]34O)O2,inactive,inactive,,,inactive,32.2 µM (active),36.1 µM (active),inactive,36.1 µM (active),,inactive,inactive,,inactive,,,22.8 µM (active),inactive,inactive,inactive
CC(C)Oc1cccc(NC(=O)c2ccccc2C(F)(F)F)c1,1.23 µM (active),49 µM (active),43.6 µM (active),,inactive,inactive,inactive,inactive,inactive,,inactive,,,49 µM (active),49 µM (active),,,inactive,,inactive
CC(=O)/C=C/c1ccc2c(c1)OCO2,inactive,inactive,,inactive,inactive,inactive,inactive,inactive,,,inactive,inactive,inactive,inactive,inactive,68.9 µM (active),,27.4 µM (active),,
O=C(O)c1cc[c]([Hg][Cl])cc1,21.9 µM (active),inactive,21.9 µM (active),30.9 µM (active),inactive,inactive,,inactive,27.3 µM (active),43.3 µM (active),inactive,,,,38.9 µM (active),,inactive,30.6 µM (active),34.7 µM (active),
CC(=O)c1cc(C(C)(C)C)cc2c1CCC2(C)C,38.9 µM (active),inactive,,inactive,inactive,inactive,inactive,inactive,,inactive,inactive,,inactive,inactive,inactive,,inactive,inactive,,
Oc1cccc(-c2ccccc2)c1,inactive,inactive,inactive,inactive,inactive,inactive,inactive,inactive,inactive,inactive,inactive,,,inactive,inactive,,inactive,,,
CC(C)(C)C(O)C(Oc1ccc(-c2ccccc2)cc1)n1cncn1 (stereo unspecified),inactive,inactive,,,inactive,inactive,inactive,inactive,,24.3 µM (active),inactive,inactive,43.6 µM (active),inactive,inactive,30.6 µM (active),,,,
CC1(C)[C@H](C(=O)O[C@H](C#N)c2cccc(Oc3ccccc3)c2)[C@@H]1/C=C(\Cl)C(F)(F)F,inactive,inactive,inactive,inactive,inactive,inactive,inactive,inactive,inactive,inactive,inactive,,,inactive,inactive,,,inactive,,
CCCN(CCC)CCc1c[nH]c2ccccc12,inactive,inactive,,inactive,inactive,,inactive,inactive,inactive,inactive,,inactive,inactive,inactive,inactive,,inactive,inactive,inactive,
